# Measurements as given in PubChem BioAssay (EPA / NIEHS).
# Values joined by “and” are separate entries in the source; they are usually repeats but may differ in a detail not shown here. Identical values can stand only once. Active and inactive are the calls of the source. How the source made its calls: active means hit-call score of the fitted dose curve at least 0.9, where 1 is the maximum; inactive means score below 0.9.
# Experiment: ATG_PXRE_CIS: Attagene CIS-FACTORIAL HepG2 Assay for human Pregnane X Receptor Element (PXRE) (AID 2282957)
# Details: HepG2 Attagene CIS-FACTORIAL PXRE reporter, mRNA; actives raise or lower the signal
# Outline: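 After a 24 h chemical incubation, total RNA from transfected HepG2 cells was reverse-transcribed and reporter cDNA amplified, FAM-labeled, HpaI-digested and sized by capillary electrophoresis. DMSO served as baseline for bidirectional curve fitting.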
Compound,AC50,outcome
CCOP(=O)(SC(C)CC)N1CCSC1=O (configuration not stated),22.9 µM (active),
CCCCOC(=O)[C@@H](C)Oc1ccc(Oc2ccc(C#N)cc2F)cc1,64.7 µM (active),
CC(=NC#N)N(C)Cc1ccc(Cl)nc1,64.9 µM (active),
CCc1cccc(C)c1N(C(=O)CCl)C(C)COC (configuration not stated),0.603 µM (active),
COc1cc(OC)nc(Sc2cccc(Cl)c2C(=O)O)n1,,inactive
CON=C(C(=O)OC)c1ccccc1CON=C(C)c1cccc(C(F)(F)F)c1,32.1 µM (active),
CC1=NNC(=O)N(/N=C/c2cccnc2)C1,,inactive
S=C1NCCN1,,inactive
CC(C)=CC1C(C(=O)OCN2C(=O)C3=C(CCCC3)C2=O)C1(C)C (configuration not stated),13.5 µM (active),
CC(C1CC1)C(O)(Cn1cncn1)c1ccc(Cl)cc1 (configuration not stated),24.8 µM (active),
C#CC(C)(C)NC(=O)c1cc(Cl)cc(Cl)c1,7.44 µM (active),
CCC(=O)Nc1ccc(Cl)c(Cl)c1,50 µM (active),
O=C(O)c1cc(Oc2ccc(C(F)(F)F)cc2Cl)ccc1[N+](=O)[O-],60 µM (active),
CCOP(=S)(OCC)SCCSCC,13.7 µM (active),
CCc1cnc(C2=NC(C)(C(C)C)C(=O)N2)c(C(=O)O)c1 (configuration not stated),,inactive
CCOP(=S)(Oc1cnc(C(C)(C)C)nc1)OC(C)C (configuration not stated),1.84 µM (active),
CCOP(=S)(OCC)OC(Cl)C(Cl)(Cl)Cl (configuration not stated),35.6 µM (active),
CN(C)C(=O)Nc1cccc(C(F)(F)F)c1,,inactive

Compound,AC50,outcome
CNC(=O)ON=C(C)SC,,inactive
CCCOc1nn(C(=O)NS(=O)(=O)c2ccccc2C(=O)OC)c(=O)n1C,50 µM (active),
CCOC(=O)COc1cc(-c2nn(C)c(OC(F)F)c2Cl)c(F)cc1Cl,47.3 µM (active),
CCOP(=S)(OCC)Oc1ccc([N+](=O)[O-])cc1,9.68 µM (active),
CC[C@H](C)[C@H]1O[C@]2(C=C[C@@H]1C)C[C@@H]1C[C@@H](C/C=C(\C)[C@@H](O[C@H]3C[C@H](OC)[C@@H](O[C@H]4C[C@H](OC)[C@@H](NC)[C@H](C)O4)[C@H](C)O3)[C@@H](C)/C=C/C=C3\CO[C@@H]4[C@H](O)C(C)=C[C@@H](C(=O)O1)[C@]34O)O2,,inactive
CN(C)[C@@H]1C(=O)C(C(N)=O)=C(O)[C@@]2(O)C(=O)C3=C(O)c4c(O)cccc4[C@@](C)(O)[C@H]3[C@H](O)[C@@H]12,65 µM (active) and 26.5 µM (active) and 34.9 µM (active),
CCNc1nc(Cl)nc(NC(C)(C)C#N)n1,29.2 µM (active),
CC(C)[C@H](C(=O)O[C@H](C#N)c1cccc(Oc2ccccc2)c1)c1ccc(Cl)cc1,1.04 µM (active),
CCOP(=S)(OCC)Oc1ccc2c(C)c(Cl)c(=O)oc2c1,1.46 µM (active),
CSc1nc(NC(C)C)nc(NC(C)C)n1,4.94 µM (active),
COP(=O)(OC)SCn1c(=O)oc2cc(Cl)cnc21,8.16 µM (active),
CN(C)NC(=O)CCC(=O)O,,inactive
Cc1nn(-c2cc(NS(C)(=O)=O)c(Cl)cc2Cl)c(=O)n1C(F)F,5.33 µM (active),
CCCCN(CC)c1c([N+](=O)[O-])cc(C(F)(F)F)cc1[N+](=O)[O-],7.62 µM (active),
CCC(=NOC/C=C/Cl)C1=C(O)CC(C2CCOCC2)CC1=O (configuration not stated),,inactive
C[N+]1(C)CCCCC1,,inactive
CNC(=O)ON=C(SC)C(=O)N(C)C,29.3 µM (active),
COP(=O)(NC(C)=O)SC (configuration not stated),30.5 µM (active),

# Experiment: ATG_PPRE_CIS: Attagene CIS-FACTORIAL HepG2 Assay for human Peroxisome Proliferator-activated Response Element (PPRE) (AID 2282958)
# Details: HepG2 PPRE cis-element reporter, Attagene transcription factor profiling; actives raise or lower the signal
# Outline: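 Endogenous PPRE-driven transcription is measured in HepG2 cells carrying transfected multi-reporter constructs. Reporter transcripts are quantified by RT-PCR, HpaI digestion and capillary electrophoresis 24 h after dosing. DMSO baseline, bidirectional fit.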
Compound,outcome,AC50
CCOP(=O)(SC(C)CC)N1CCSC1=O (configuration not stated),inactive,
CCCCOC(=O)[C@@H](C)Oc1ccc(Oc2ccc(C#N)cc2F)cc1,inactive,
CC(=NC#N)N(C)Cc1ccc(Cl)nc1,inactive,
CON=C(C(=O)OC)c1ccccc1CON=C(C)c1cccc(C(F)(F)F)c1,inactive,
CC1=NNC(=O)N(/N=C/c2cccnc2)C1,inactive,
CC(C1CC1)C(O)(Cn1cncn1)c1ccc(Cl)cc1 (configuration not stated),inactive,
CCOP(=S)(OCC)SCCSCC,inactive,
CCc1cnc(C2=NC(C)(C(C)C)C(=O)N2)c(C(=O)O)c1 (configuration not stated),inactive,
CCOP(=S)(Oc1cnc(C(C)(C)C)nc1)OC(C)C (configuration not stated),inactive,
CCOP(=S)(OCC)OC(Cl)C(Cl)(Cl)Cl (configuration not stated),inactive,
CN(C)C(=O)Nc1cccc(C(F)(F)F)c1,inactive,
CNC(=O)ON=C(C)SC,inactive,
CCCOc1nn(C(=O)NS(=O)(=O)c2ccccc2C(=O)OC)c(=O)n1C,inactive,
CCOC(=O)COc1cc(-c2nn(C)c(OC(F)F)c2Cl)c(F)cc1Cl,inactive,
CCOP(=S)(OCC)Oc1ccc([N+](=O)[O-])cc1,,50 µM (active)
CCNc1nc(Cl)nc(NC(C)(C)C#N)n1,inactive,
CC(C)[C@H](C(=O)O[C@H](C#N)c1cccc(Oc2ccccc2)c1)c1ccc(Cl)cc1,inactive,
CCOP(=S)(OCC)Oc1ccc2c(C)c(Cl)c(=O)oc2c1,,15 µM (active)
COP(=O)(OC)SCn1c(=O)oc2cc(Cl)cnc21,inactive,
CN(C)NC(=O)CCC(=O)O,inactive,
Cc1nn(-c2cc(NS(C)(=O)=O)c(Cl)cc2Cl)c(=O)n1C(F)F,inactive,
CCCCN(CC)c1c([N+](=O)[O-])cc(C(F)(F)F)cc1[N+](=O)[O-],inactive,
CCC(=NOC/C=C/Cl)C1=C(O)CC(C2CCOCC2)CC1=O (configuration not stated),inactive,
C[N+]1(C)CCCCC1,inactive,
CNC(=O)ON=C(SC)C(=O)N(C)C,inactive,
COP(=O)(NC(C)=O)SC (configuration not stated),inactive,
